Experimental data from article PMC12864922, “TDP-43 directly inhibits mRNA accumulation in neurites through modulation of mRNA stability”.
Over roughly 9,900 sequences, “r (bound/input frequency ratio)” has its median near 0.7; the highest 2% begin near 6.5. The entries come from a sample that favours the highest values as a whole.

B1: ENSMUSG00000043670.167|Diras1 (ssRNA)
RNA: GGGAGUUCUACAGUCCGACGAUCGCUUCGAUAUCCGCAUGCUAGGUUUGGGGUGCUGAGGGUGGGGUGCCCAGCUGAGAGUCUAUCAGCAAAGUCCCUGUGUGCGGUGAUAGGACUAGUGGCUGCUGCCCUAGGGCUCUGACAGAAUCUGAGCCUCUUUGCUGGUCAUGUGUACUCUGGAGACUGUCCCCCAUGUCUGCCCUGAGUUACGGAGCCCCUGUGGUAUCUGCGAGACUGUCCAGGAGACUUGAGUGGCUCCUGGGCCUGUGUCCCACCCAGAUGAGGGUGACUUAGAAUUCUGUGUCUCUUGCGGUCGCACUAGUGUGGAAUUCUCGGGUGUCAAGG
B2: ENSMUSG00000042529.74|Kcnj12 (ssRNA)
RNA: GGGAGUUCUACAGUCCGACGAUCGCUUCGAUAUCCGCAUGCUAACUUGGGCAAGACUGUUUACAAACAAAAACAAACAAACAAACAAUCAAAAAAAAAACCCACCCCACAAAACACAAGAAAACAUUAACAGGUGGUUCAAUUUUUAAAAUUCCUGGUGUGGGGACAGUUGGAAUUCUACUCAGCGCUGCCAGGCAAGCAGCUGGACGGAGAACCCUGAGGGUUCUCAGAGGUCUGUUUUCUCCCUCACGUGGGCCAGGGCCUUAAGCGAGUUGUCAUGCUUAAGGAUGAAUCAGGCUGCUUGCUCUUGCGGUCGCACUAGUGUGGAAUUCUCGGGUGUCAAGG
B3: ENSMUSG00000032194.238|Kank2 (ssRNA)
RNA: GGGAGUUCUACAGUCCGACGAUCGCUUCGAUAUCCGCAUGCUAAAACCUCAGCAGGGCAGCAUUGAGACUCAUGGACUAAAGGAAAGUGUUCACUCUUCUAGACAAGUGGGUCUCUUGGUUUGAUGGAGUCUUACUCCGCUUGAGUUUUGUAGAAGGGGUUUGUCUAAGGCAUAGAGGCUUGGUUGGCAUAAGAAAAUAAGAUGGACAGAUGGAUGGGUGGAUGGAUGGAUGGCUGAUUGAGUGGGUGGGUGGGUGGAUGGAUGCAUAAAUGAAUAGAUGGAUGGAUGAAUGAACAGAUAGAUCUCUUGCGGUCGCACUAGUGUGGAAUUCUCGGGUGUCAAGG
B4: ENSMUSG00000028439.2|Fam219a|50:54;256:260 (ssRNA)
RNA: GGGAGUUCUACAGUCCGACGAUCGCUUCGAUAUCCGCAUGCUAGACGAGGACCUAGAUCUCAUCCCCCCCAAGUCUGUGAACCCCACCUGCAACACAUGUCAGGCCACUUCCUCCACCGCCUGCCACAUUCAGUAGUGGGCGGGGUCGCCGCGGUGCACGGGGCGCUGACCUGGGCCCGGUGGGAUGCAGCAGGAGAGACCCCUACCCUGCUGGUCCACUGGUCCCCAGCCCCGCGCCUCUUAGAGCCGCCAACCUCGUAACAGUCAUUGCUUCCUCCUAUGGUAGGACGUGUACCUCACACACUCUUGCGGUCGCACUAGUGUGGAAUUCUCGGGUGUCAAGG
B5: ENSMUSG00000058297.541|Spock2|207:211 (ssRNA)
RNA: GGGAGUUCUACAGUCCGACGAUCGCUUCGAUAUCCGCAUGCUAUUUUGAUAUCGGCUCCCCAAAGCCCAAGCCCACAGCCCUAGGAGAGAACCAGGGGCCCAUCUUUGACACCUGGGCCAUCACGAGCCCUCCCGCCUGCAGUUGUCCUAGGGAAAGACCUGGGGGUGCAAAAGGAGAUUCAAGACAUCCGUACCAAGUCAGGCAGAGCUACCCGCUUCUCAGCCCGUGUCCCACUUAAAACCGUCCGAACACAAAUCACUGAGCUUAGAGUUAAACAUUGUGGUCAAGUGCUUGGGUUCCGUCUCUUGCGGUCGCACUAGUGUGGAAUUCUCGGGUGUCAAGG
B6: ENSMUSG00000058297.519|Spock2 (ssRNA)
RNA: GGGAGUUCUACAGUCCGACGAUCGCUUCGAUAUCCGCAUGCUACACAGGAGUCGUGACCACGUGUGAUGGGUGGGCACAGGUCUGCCUUGCUCCAGCCCCCUCCCUUGGUUUCUGUUGGUACCCAUUUGGCUUUUAUCUGCUUUCUGCUUCACCACUAAGUGCGUAGGUGGGGUCUUUUGAUAUCGGCUCCCCAAAGCCCAAGCCCACAGCCCUAGGAGAGAACCAGGGGCCCAUCUUUGACACCUGGGCCAUCACGAGCCCUCCCGCCUGCAGUUGUCCUAGGGAAAGACCUGGGGGUGCAACUCUUGCGGUCGCACUAGUGUGGAAUUCUCGGGUGUCAAGG
B7: ENSMUSG00000061578.447|Ksr2 (ssRNA)
RNA: GGGAGUUCUACAGUCCGACGAUCGCUUCGAUAUCCGCAUGCUAUUUCAGAGGGGAUAGUUCCUUCUAACCUUGUACUGGGACAUCAUCUAUGUCCCCAUCCCCAGAGCUGAAUUAGAGACACCAAGUAGCCUCUUGGGUUGUUUUGUGGGGUGUUCCCCUUGCUGGUCAAAGGAGUGGAAAGCCACCUUGCUGUAAAUGCUCUUGUUUUCUGUAGCAAUCUUGAACUCUUUUUUUUUUUUGUUCGUUUGUUUGUUUGUUUGUUUGUUUGUUUUUUCAAGACAGGGUUUUUCUGUAUAGCCCUGCUCUUGCGGUCGCACUAGUGUGGAAUUCUCGGGUGUCAAGG
B8: ENSMUSG00000031028.308|Tub (ssRNA)
RNA: GGGAGUUCUACAGUCCGACGAUCGCUUCGAUAUCCGCAUGCUAGAACCCUCAGCGAGGUAGCCUUUGUUUACAGUCUAGUUUCUAGAGGGCAGUAGGACUUCCAUGCUGGGGCUGGCCUAUCUCCUGAUGAAAGAUUACAGUGCCAUCUCCUUCCCAUAGUUCUGUGUCUGCCCUCCCUCCCUGACUUUAUAGGGAGAAAUCUCCUGACAUUAGAGGUGAUAGAAACCAGAGCUUUAGUCUAGUCAGGCUGUUUCUCUGGGUUGACAAGUUUAAGGUUGAACAGGCUGAUUUCUGGAAUCUCACUCUUGCGGUCGCACUAGUGUGGAAUUCUCGGGUGUCAAGG

Biological target: TDP-43 (Homo sapiens, UniProt Q13148 1-414)
Assay: RNA Bind-n-Seq with designed 260-mer pool; 25 mM Tris-HCl, 150 mM KCl, 3 mM MgCl2, BSA (printed 500 mg/mL), 20 units/mL SUPERase IN; pH not stated; 500 nM RNA pool, 1 h, 4 C; TDP-43 5, 50, 500 nM; high values mean tight binding
Conditions: protein: recombinant; tags: SBP (GST cleaved off with PreScission; pGEX-GST-SBP)
How it was run: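 For each oligo, R gives binding as its mapped-read-normalized abundance after pulldown divided by its abundance in input. Bead-captured SBP-tagged TDP-43 (5, 50 or 500 nM) was incubated with 500 nM of an in vitro-transcribed 260-nt 3′ UTR oligo pool for 1 h at 4 °C in 25 mM Tris-HCl, 150 mM KCl, 3 mM MgCl2, BSA and SUPERase IN on streptavidin beads. Washed, biotin-eluted RNA was reverse transcribed, PCR-amplified and sequenced.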

TDP-43, sequence (Q13148 whole entry): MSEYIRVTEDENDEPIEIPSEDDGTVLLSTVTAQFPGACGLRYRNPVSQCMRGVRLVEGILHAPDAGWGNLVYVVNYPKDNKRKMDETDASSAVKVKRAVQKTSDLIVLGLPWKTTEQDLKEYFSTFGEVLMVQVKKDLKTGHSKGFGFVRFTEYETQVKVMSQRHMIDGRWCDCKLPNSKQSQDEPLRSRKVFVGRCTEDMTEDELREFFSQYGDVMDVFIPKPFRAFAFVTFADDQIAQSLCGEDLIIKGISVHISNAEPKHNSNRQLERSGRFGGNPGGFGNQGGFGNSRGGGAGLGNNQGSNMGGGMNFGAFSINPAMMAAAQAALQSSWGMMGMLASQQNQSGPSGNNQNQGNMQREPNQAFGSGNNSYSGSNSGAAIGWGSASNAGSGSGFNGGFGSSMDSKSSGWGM

Binder | binding signal
B1 | 1.03 R (bound/input frequency ratio)
B2 | 1.56 R (bound/input frequency ratio)
B3 | 0.95 R (bound/input frequency ratio)
B4 | 0.757 R (bound/input frequency ratio)
B5 | 0.821 R (bound/input frequency ratio)
B6 | 0.833 R (bound/input frequency ratio)
B7 | 2.55 R (bound/input frequency ratio)
B8 | 0.194 R (bound/input frequency ratio)
